# Results filed as inconclusive are left out. A number with no mark means an inactive call. Activity calls are given as the source filed them. Calls come from the whole dose curve; as a rule, active = well fitted curve in the direction sought with a large enough effect in the repeat runs; inconclusive = weak or mixed curves; inactive = no such curve, though single readings can be large; an effect the other way counts as inactive or inconclusive.
# Experiment: qHTS assay for identifying genotoxic compounds that show differential cytotoxicity against isogenic chicken DT40 cell lines with known DNA damage response pathways - Rev3 mutant cell line (AID 743014); note: nearly all actives have a fitted effect of over 55% in size; note: potency is the fitted concentration of half-maximal effect
# Settings: chicken DT40 Rev3-/- viability, CellTiter-Glo, 40 h; series mostly up to 68.4 µM; activity, negative = cytotoxicity: at the top concentration
# % is set by controls: 0 for no effect and ±100 for the full control effect.
Compound,"activity, negative = cytotoxicity",Potency
Cc1ccc(-c2ncc(Cl)cc2-c2ccc(S(C)(=O)=O)cc2)cn1,-0.446%,–
CO[C@@]1(NC(=O)CSC[C@@H](N)C(=O)O)C(=O)N2C(C(=O)O)=C(CSc3nnnn3C)CS[C@@H]21,-4.48%,–
CCCc1nn(C)c2c(=O)[nH]c(-c3cc(S(=O)(=O)N4CCN(C)CC4)ccc3OCC)nc12,2.58%,–
CCCCN1C=CN(C)C1,1.29% [at 31.4 µM],–
CC(C)[C@H]1CC[C@@H](C)CC1=O,-10.9%,–
CCN1CCOCC1,-7.1%,–
COc1cccc(OC)c1C(=O)N[C@@H]1C(=O)N2[C@@H]1SC(C)(C)[C@@H]2C(=O)O,18.8%,–
COc1ccccc1OCC1CNC(=O)O1 (stereo unspecified),3.66%,–
CCCCOCCOC(=O)CCCCCCCCC(=O)OCCOCCCC,1.56%,–
COc1ccnc(CS(=O)c2nc3cc(OC(F)F)ccc3[nH]2)c1OC (stereo unspecified),-9.04%,–
NCCCC[C@H](N[C@@H](CCc1ccccc1)C(=O)O)C(=O)N1CCC[C@H]1C(=O)O,13.1% [at 31.4 µM],–
CC[N+](C)(CC)CCOC(=O)C1c2ccccc2Oc2ccccc21,14.9%,–
C[C@H]1[C@H](NC(=O)/C(=N/OC(C)(C)C(=O)O)c2csc(N)n2)C(=O)N1S(=O)(=O)O (stereo in doubt),4.06% [at 31.4 µM],–
CCOCC(C)O (stereo unspecified),-16.2%,–
CC12CCC(C(=O)C1=O)C2(C)C (stereo unspecified),0.131% [at 95 µM],–
CN(C)CCCN(C)CCCN(C)C,-6.53%,–
CCCCS(=O)(=O)N[C@@H](Cc1ccc(OCCCCC2CCNCC2)cc1)C(=O)O,-4.95%,–
O=C(O)CNC(=O)c1ccc(CO)o1,0.293%,–

Compound,"activity, negative = cytotoxicity",Potency
C=CCOCC(O)CO (stereo unspecified),-8.11%,–
CC(C)(CCC(=O)O)C(=O)O,7.92% [at 95 µM],–
OCCc1ccccn1,-16.8%,–
CC1(C)[C@@H]2CC[C@@]1(C)[C@H](O)C2,-6.24%,–
CCCCc1nc(Cl)c(CO)n1Cc1ccc(-c2ccccc2-c2nn[nH]n2)cc1,-1.17%,–
CC(=O)c1ccccc1[N+](=O)[O-],-2.44%,–
CC(C)COC(=O)c1ccc(N)cc1,-9.23%,–
O=S(=O)(O)c1cccc2ccccc12,-2.23%,–
C1CCC2(CCCCO2)OC1,1.73%,–
Cc1ccnc(NS(=O)(=O)c2ccc(N)cc2)n1,0.42% [at 31.4 µM],–
CCCCCCCCCC[N+](C)(C)[O-],–,13.7 µM (active)
c1ccc(Cc2ccccc2)cc1,-18.4%,–
CC1=NS(=O)(=O)c2cc(Cl)ccc2N1,-0.0601%,–
Cc1ccc(C(=O)c2ccc(CC(=O)O)n2C)cc1,6.6% [at 31.4 µM],–
Cc1cccc(C)c1NC(=O)CC12CCCN1CCC2,2.72%,–
Nc1ccccn1,13.8%,–
CCCCCCCCCCCCSC,–,61.1 µM (active)
C[C@@H]1CCC[C@H](C)N1,0.709% [at 31.4 µM],–

# Experiment: qHTS assay for identifying genotoxic compounds that show differential cytotoxicity against isogenic chicken DT40 cell lines with known DNA damage response pathways - Rad54/Ku70 mutant cell line (AID 743015); note: nearly all actives have a fitted effect of over 60% in size
# Settings: DT40 Rad54/Ku70 mutant viability, CellTiter-Glo, 40 h; series mostly up to 66.8 µM; activity change, negative = cytotoxicity: at the top concentration
row,Compound,"activity change, negative = cytotoxicity"
1,CCCCN1C=CN(C)C1,13.8% [at 30.7 µM]
2,CC(C)[C@H]1CC[C@@H](C)CC1=O,8.55%
3,CCN1CCOCC1,5.01%
4,COc1cccc(OC)c1C(=O)N[C@@H]1C(=O)N2[C@@H]1SC(C)(C)[C@@H]2C(=O)O,0.366%
5,COc1ccccc1OCC1CNC(=O)O1 (stereo unspecified),10.3%
6,NCCCC[C@H](N[C@@H](CCc1ccccc1)C(=O)O)C(=O)N1CCC[C@H]1C(=O)O,0.921% [at 30.7 µM]
7,CC[N+](C)(CC)CCOC(=O)C1c2ccccc2Oc2ccccc21,6.64%
8,C[C@H]1[C@H](NC(=O)/C(=N/OC(C)(C)C(=O)O)c2csc(N)n2)C(=O)N1S(=O)(=O)O (stereo in doubt),9.74% [at 30.7 µM]
9,CCOCC(C)O (stereo unspecified),-17.5%
10,CC12CCC(C(=O)C1=O)C2(C)C (stereo unspecified),0.828% [at 95.1 µM]
11,O=C(O)CNC(=O)c1ccc(CO)o1,5.82%
12,C=CCOCC(O)CO (stereo unspecified),3.1%
13,CC(C)(CCC(=O)O)C(=O)O,0.86% [at 95.1 µM]
14,CC1(C)[C@@H]2CC[C@@]1(C)[C@H](O)C2,7.73%
15,CCCCc1nc(Cl)c(CO)n1Cc1ccc(-c2ccccc2-c2nn[nH]n2)cc1,-12.1%
16,CC(=O)c1ccccc1[N+](=O)[O-],9.75%
17,CC(C)COC(=O)c1ccc(N)cc1,-0.12%
18,Cc1ccnc(NS(=O)(=O)c2ccc(N)cc2)n1,5.47% [at 30.7 µM]
19,c1ccc(Cc2ccccc2)cc1,2.63%
20,CC1=NS(=O)(=O)c2cc(Cl)ccc2N1,-2.28%
21,Cc1ccc(C(=O)c2ccc(CC(=O)O)n2C)cc1,0.658% [at 30.7 µM]
22,Cc1cccc(C)c1NC(=O)CC12CCCN1CCC2,1.83%
23,Nc1ccccn1,1.75%
24,C[C@@H]1CCC[C@H](C)N1,1.15% [at 30.7 µM]

# Experiment: qHTS assay to identify small molecule antagonists of the androgen receptor (AR) signaling pathway - cell viability counter screen (AID 743033; note: nearly all actives have a fitted effect of over 45% in size)
# Settings: AR-bla HEK293 viability, CellTiter-Glo luminescence, 16 h; series mostly up to 58.5 µM; activity change, negative = cytotoxicity: at the top concentration
Compound,"activity change, negative = cytotoxicity",outcome
Cc1ccc(-c2ncc(Cl)cc2-c2ccc(S(C)(=O)=O)cc2)cn1,-3.35%,–
CO[C@@]1(NC(=O)CSC[C@@H](N)C(=O)O)C(=O)N2C(C(=O)O)=C(CSc3nnnn3C)CS[C@@H]21,1.85%,–
CCCc1nn(C)c2c(=O)[nH]c(-c3cc(S(=O)(=O)N4CCN(C)CC4)ccc3OCC)nc12,1.38%,–
CCCCN1C=CN(C)C1,0.877% [at 27 µM],–
CC(C)[C@H]1CC[C@@H](C)CC1=O,4.89%,–
CCN1CCOCC1,-13.2%,–
COc1ccccc1OCC1CNC(=O)O1 (stereo unspecified),1.2%,–
CCCCOCCOC(=O)CCCCCCCCC(=O)OCCOCCCC,-28.8%,–
COc1ccnc(CS(=O)c2nc3cc(OC(F)F)ccc3[nH]2)c1OC (stereo unspecified),–,inactive
NCCCC[C@H](N[C@@H](CCc1ccccc1)C(=O)O)C(=O)N1CCC[C@H]1C(=O)O,-0.284% [at 27 µM],–
CC[N+](C)(CC)CCOC(=O)C1c2ccccc2Oc2ccccc21,5.11%,–
C[C@H]1[C@H](NC(=O)/C(=N/OC(C)(C)C(=O)O)c2csc(N)n2)C(=O)N1S(=O)(=O)O (stereo in doubt),-14.6% [at 27 µM],–
CCOCC(C)O (stereo unspecified),0.647%,–
CC12CCC(C(=O)C1=O)C2(C)C (stereo unspecified),0.769% [at 78.9 µM],–
CN(C)CCCN(C)CCCN(C)C,7.54%,–
CCCCS(=O)(=O)N[C@@H](Cc1ccc(OCCCCC2CCNCC2)cc1)C(=O)O,11.5%,–

Compound,"activity change, negative = cytotoxicity",outcome
O=C(O)CNC(=O)c1ccc(CO)o1,-1.09%,–
C=CCOCC(O)CO (stereo unspecified),-1.75%,–
CC(C)(CCC(=O)O)C(=O)O,-4.51% [at 78.9 µM],–
OCCc1ccccn1,1.12%,–
CC1(C)[C@@H]2CC[C@@]1(C)[C@H](O)C2,10.8%,–
CC(=O)c1ccccc1[N+](=O)[O-],6.11%,–
CC(C)COC(=O)c1ccc(N)cc1,4.04%,–
O=S(=O)(O)c1cccc2ccccc12,2.85%,–
C1CCC2(CCCCO2)OC1,-1.45%,–
Cc1ccnc(NS(=O)(=O)c2ccc(N)cc2)n1,-0.127% [at 27 µM],–
CCCCCCCCCC[N+](C)(C)[O-],-9.1%,–
CC1=NS(=O)(=O)c2cc(Cl)ccc2N1,-4.11%,–
Nc1ccccn1,3.03%,–
CCCCCCCCCCCCSC,-6.2%,–
C[C@@H]1CCC[C@H](C)N1,2.41% [at 27 µM],–

# — PubChem BioAssay (Tox21)
